From PubChem BioAssay (Tox21)
Results filed as inconclusive are left out. The source made the active and inactive calls. Unless noted, calls follow the shape of the dose curve; as a rule, active = well fitted curve in the direction sought with a large enough effect in the repeat runs; inconclusive = weak or mixed curves; inactive = no such curve, though single readings can be large; an effect the other way counts as inactive or inconclusive.

How the values were obtained:
[1] = target: Progesterone receptor (Homo sapiens) (UniProt P06401); assay: qHTS assay to identify small molecule agonists of the progesterone receptor (PR) signaling pathway (AID 1346784; calls by dose curve; also: nearly all actives have a fitted effect of over 30% in size)
Progesterone receptor (Homo sapiens), sequence (P06401 whole entry, looked up): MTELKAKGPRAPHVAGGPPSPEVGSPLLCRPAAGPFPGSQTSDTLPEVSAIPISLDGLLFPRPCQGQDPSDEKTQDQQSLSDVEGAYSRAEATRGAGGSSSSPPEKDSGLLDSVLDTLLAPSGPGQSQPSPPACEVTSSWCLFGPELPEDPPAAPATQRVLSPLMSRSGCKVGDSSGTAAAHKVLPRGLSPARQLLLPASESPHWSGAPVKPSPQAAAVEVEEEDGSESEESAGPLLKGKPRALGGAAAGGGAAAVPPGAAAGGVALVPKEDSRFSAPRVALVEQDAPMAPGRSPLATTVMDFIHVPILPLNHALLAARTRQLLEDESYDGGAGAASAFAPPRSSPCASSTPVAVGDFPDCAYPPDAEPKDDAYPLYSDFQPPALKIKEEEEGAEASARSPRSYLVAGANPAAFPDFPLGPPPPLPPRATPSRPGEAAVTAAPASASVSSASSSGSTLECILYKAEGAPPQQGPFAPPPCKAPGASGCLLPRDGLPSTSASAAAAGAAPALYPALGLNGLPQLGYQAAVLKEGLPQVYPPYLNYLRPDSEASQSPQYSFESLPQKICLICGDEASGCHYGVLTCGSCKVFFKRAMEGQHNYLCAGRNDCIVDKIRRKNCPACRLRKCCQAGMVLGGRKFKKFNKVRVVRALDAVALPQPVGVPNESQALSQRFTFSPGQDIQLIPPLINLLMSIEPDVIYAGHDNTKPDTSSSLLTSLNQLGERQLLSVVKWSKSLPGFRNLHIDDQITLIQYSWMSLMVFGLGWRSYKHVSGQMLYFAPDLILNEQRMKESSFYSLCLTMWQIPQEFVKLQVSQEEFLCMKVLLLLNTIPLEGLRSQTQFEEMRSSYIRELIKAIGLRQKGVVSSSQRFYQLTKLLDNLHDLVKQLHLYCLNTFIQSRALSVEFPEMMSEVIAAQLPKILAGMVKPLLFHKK
Summary of the method: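 PR-UAS-bla HEK 293T cells carrying a UAS-driven beta-lactamase reporter were seeded in medium with 2% charcoal-stripped FBS, preincubated 6 hr at 37C, then exposed to compounds in DMSO for 16 hr; agonism was read by LiveBLAzer B/G FRET fluorescence.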

[2] = qHTS assay to identify small molecule antagonists of the progesterone receptor (PR) signaling pathway - cell viability counter screen (AID 1346798); also: series mostly up to about 92 µM; nearly all actives have a fitted effect of over 50% in size
Summary of the method: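 PR-UAS-bla HEK293T cells in medium with 2% charcoal-stripped FBS were treated with compounds plus R5020 for 16 hr at 37C. Cell viability was then read by CellTiter-Glo luminescence after 30 min at room temperature in the same wells.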

[3] = qHTS assay to identify small molecule agonists of the progesterone receptor (PR) signaling pathway - cell viability counter screen (AID 1346799; calls by dose curve; also: nearly all actives have a fitted effect of over 45% in size)
Summary of the method: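 PR-UAS-bla HEK293T cells, 3,000 per well in medium with 2% charcoal-stripped FBS, were preincubated 6 hr at 37C, then exposed to compounds for 16 hr; viability was read as CellTiter-Glo luminescence after 30 min at room temperature.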

[4] = qHTS assay to identify small molecule antagonists of the TGF-beta/Smad signaling pathway - cell viability counter screen (AID 1346824); also: nearly all actives have a fitted effect of over 50% in size
Summary of the method: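 Cytotoxicity counter-screen run in the same wells as the beta-lactamase Smad reporter read: CellTiter-Glo luminescence after 30 min at room temperature. HEK 293T SBE-bla cells had 5 hr compound exposure at 37 C with TGF-beta1 (0.25 ng/mL stock).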

[5] = qHTS assay to identify small molecule agonists of the TGF-beta/Smad signaling pathway - cell viability counter screen (AID 1346829); also: top concentration of the series differs between compounds; nearly all actives have a fitted effect of over 45% in size
Summary of the method: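 Compound-treated SBE-bla HEK 293T cells (5 hr, 37 C) were assessed for viability with CellTiter-Glo in parallel with the reporter read.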

[6] = qHTS assay to identify small molecule agonists of the TGF-beta/Smad signaling pathway (AID 1346859; active = well fitted activation curve with a large enough effect in the signal ratio in the repeat runs, not every such curve was filed as active; the % refers to the signal ratio; also: series mostly up to about 77 µM)
Summary of the method: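 HEK 293T cells stably carrying a beta-lactamase reporter driven by the Smad binding element were seeded overnight, exposed to DMSO-dissolved compounds for 5 hr at 37 C, 5% CO2, then loaded with FRET substrate for 2 hr at room temperature.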

[7] = target: Thyrotropin-releasing hormone receptor (Homo sapiens) (UniProt P34981); assay: qHTS assay to identify small molecule antagonists of the thyrotropin-releasing hormone receptor (TRHR) signaling pathway (AID 1346877; active = well fitted inhibition curve with a large enough effect in the repeat runs, not every such curve was filed as active; also: series mostly up to about 51 µM)
Thyrotropin-releasing hormone receptor (Homo sapiens), sequence (P34981 whole entry, looked up): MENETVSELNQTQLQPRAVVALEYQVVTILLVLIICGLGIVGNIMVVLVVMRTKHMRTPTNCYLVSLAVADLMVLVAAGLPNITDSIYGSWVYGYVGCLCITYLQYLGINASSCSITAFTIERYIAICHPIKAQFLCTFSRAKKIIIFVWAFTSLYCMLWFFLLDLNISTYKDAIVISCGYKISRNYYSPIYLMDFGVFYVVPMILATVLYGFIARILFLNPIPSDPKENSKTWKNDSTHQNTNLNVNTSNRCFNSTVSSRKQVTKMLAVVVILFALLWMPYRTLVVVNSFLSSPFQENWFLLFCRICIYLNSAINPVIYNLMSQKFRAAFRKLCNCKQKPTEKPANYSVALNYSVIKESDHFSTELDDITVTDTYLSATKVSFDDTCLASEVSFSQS
Summary of the method: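 Intracellular calcium fluorescence, read kinetically every second over 3 min, reports TRH-evoked signalling in HEK293 cells carrying TRHR. Test compounds were added 5 min ahead of a 1 nM TRH challenge.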

[8] = target: Thyrotropin-releasing hormone receptor (Homo sapiens) (UniProt P34981); assay: qHTS assay to identify small molecule agonists of the thyrotropin-releasing hormone receptor (TRHR) signaling pathway (AID 1346891; calls by dose curve; also: potency is read from the fitted curve at half-maximal effect; as to activation: series mostly up to about 58 µM)
Summary of the method: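 TRHR-expressing HEK293 cells were plated 18 h at 37 °C/5% CO2, loaded with calcium dye 2 h at 37 °C, then given compound in DMSO; fluorescence was read kinetically for 3 min at 1 s intervals.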

[9] = Human pregnane X receptor (PXR) small molecule agonists, qHTS cell viability counter screen (AID 1346977); also: nearly all actives have a fitted effect of over 50% in size; also: potency is read from the fitted curve at half-maximal effect
Summary of the method: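 PXR-Luc HepG2 cells in medium with 5% charcoal-stripped FBS were pre-incubated 5hr, then exposed to compounds for 24hr at 37C. Viability was read in the same wells by CellTiter-Fluor fluorescence, reagent added after 23hr with a 1hr incubation.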

[10] = target: Progesterone receptor (Homo sapiens) (UniProt P06401); assay: qHTS assay to identify small molecule antagonists of the progesterone receptor (PR) signaling pathway (AID 1346795; active = well fitted inhibition curve with a large enough effect in the signal ratio in the repeat runs, not every such curve was filed as active; the % refers to the signal ratio)
Summary of the method: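 PR-UAS-bla HEK293T cells carrying a UAS-driven beta-lactamase reporter were plated in medium with 2% charcoal-stripped FBS and rested 6 hr at 37C. Compounds were added with 1 nM R5020 (final) for 16 hr, then FRET substrate loaded 2 hr at room temperature.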

Measured: Potency

CCOC(=O)c1cccnc1
not listed: [10]
inactive: all other assays above

C[C@@H](c1ncncc1F)C(O)(Cn1cncn1)c1ccc(F)cc1F (some centres not stated)
not listed: [10]
inactive: all other assays above

C#C[C@]1(O)CC[C@H]2[C@@H]3CCc4cc(OC5CCCC5)ccc4[C@H]3CC[C@@]21C
inactive: [1] | [2] | [3] | [4] | [5]

O=C1C(O)=C(O)C(=O)C(O)=C1O
inactive: [1] | [10] | [4] | [6] | [9]

OCc1cc(C(O)CNCCCCCCOCCCCc2ccccc2)ccc1O (configuration not stated)
active: [9] 21.1 µM
not listed: [10]
inactive: all other assays above

O=P(O)(OCc1ccccc1)OCc1ccccc1
not listed: [7] | [8] | [10]
inactive: all other assays above

O=C(O)C(S)C(S)C(=O)O (configuration not stated)
not listed: [7] | [8] | [10]
inactive: all other assays above

CCCC(=O)Nc1ccc(O)c(C(C)=O)c1
not listed: [7] | [10]
inactive: all other assays above

CN1C[C@H]2c3ccccc3Oc3ccc(Cl)cc3[C@@H]2C1
inactive: [1] | [2] | [4] | [5] | [6] | [7]

CCOC(=O)C1=C[C@]2(CC)CCCN3CCc4c(n1c1ccccc41)[C@@H]32
inactive: [1] | [2] | [3] | [4] | [8]
active: [9] 26.6 µM

COC(C)(C)CCO
not listed: [4] | [6] | [10]
inactive: all other assays above

COCC(C)OC(C)=O (configuration not stated)
not listed: [7] | [8] | [10]
inactive: all other assays above

CCCCCCCCCCO[C@@H]1O[C@H](CO)[C@@H](O)[C@H](O)[C@H]1O
not listed: [7] | [8] | [10]
inactive: all other assays above

Cc1ncc(CO)c(C=O)c1O
not listed: [5] | [10]
inactive: all other assays above

CCC(C)c1cc(C(C)(C)C)c(O)c(C(C)(C)C)c1 (configuration not stated)
not listed: [7] | [10]
inactive: all other assays above

CCN(CC)c1ccc(C(=C2C=CC(=[N+](CC)CC)C=C2)c2cc(S(=O)(=O)O)ccc2S(=O)(=O)[O-])cc1
active: [9] 15 µM
not listed: [4] | [5] | [10]
inactive: all other assays above

C#CCN(C)CCCOc1ccc(Cl)cc1Cl
not listed: [5] | [6] | [10]
inactive: all other assays above

NC(=O)C(c1ccccc1)(c1ccccc1)[C@@H]1CCN(CCc2ccc3c(c2)CCO3)C1
inactive: [1] | [2] | [3] | [5] | [6]

CCCCC
active: [8] 27.1 µM
not listed: [7] | [9] | [10]
inactive: all other assays above

CC(C)=CCC/C(C)=C/CC/C(C)=C/CO
not listed: [6] | [10]
inactive: all other assays above
